Compound activity (PubChem BioAssay)
Integrin act MD: integrin-mediated muscular dystrophy alleviation activation; Potency, µM (doses to about 38.3 µM), usual class: activators; alpha7betagal myoblasts, beta-gal FDG fluorescence, 48 h; hit rate 0.064% among 350,000; active = well fitted activation curve with a large enough effect; inconclusive = small, poorly fitted or top-dose-only effect; inactive = no such curve, though single readings can be large or run the other way; note: nearly all actives have a fitted effect of over 60% in size
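alpha7betagal+/- myoblasts (passage 13, 250/well) treated 48 h at 37C with compounds at 1:260 dilution of DMSO stock. Lysed, then beta-galactosidase activity read as FDG fluorescence (ex 480/em 540) after 30 min, with pre-read for autofluorescence.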
DRD3 agonist: agonists of human D3 dopamine receptor | D3R DiscoveRx beta-arrestin cells, luminescence, 90 min | P35462 | hit rate 0.58% among 410,000 | AID 652048 | max activation, %; in the data active = max activation above about 30%
Target sequence (P35462 whole entry, looked up): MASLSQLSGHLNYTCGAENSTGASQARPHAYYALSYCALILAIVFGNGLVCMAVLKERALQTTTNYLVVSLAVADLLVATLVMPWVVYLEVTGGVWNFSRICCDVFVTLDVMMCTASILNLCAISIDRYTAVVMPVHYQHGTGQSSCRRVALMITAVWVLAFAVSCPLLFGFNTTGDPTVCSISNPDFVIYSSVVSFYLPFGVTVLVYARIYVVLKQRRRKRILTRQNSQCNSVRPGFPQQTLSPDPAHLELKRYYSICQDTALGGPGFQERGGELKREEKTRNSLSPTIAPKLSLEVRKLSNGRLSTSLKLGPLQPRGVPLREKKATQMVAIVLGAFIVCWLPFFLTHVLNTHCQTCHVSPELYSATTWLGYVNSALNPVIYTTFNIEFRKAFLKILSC
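Cells at 1500/well, incubated overnight, then treated with pinned compounds (dopamine as control) for 90 min at 37 degrees C. DiscoveRx reagent added for 30 - 60 minutes at room temperature; luminescence read.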
DRD3 antagonist: blocks the human D3 dopamine receptor; hit rate 2.5% among 360,000; D3R cells, DiscoveRx beta-arrestin luminescence, antagonist mode; stronger effect = lower value; AID 652054; P35462; max response, negative = inhibition, %; in the data active = max response below about -50%; inconclusive = no clear call, values can overlap the other calls
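Cells expressing the human receptor were seeded at 1500 cells/well, incubated overnight at 37 degrees C in 5% CO2, then exposed to library compounds with dopamine controls for 90 minutes at 37 degrees C before luminescent detection.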
Of the large screens only hits and unclear results are named; the others gave an inactive call; ! = not active in a repeat. Hits are enriched below; roughly 2.9% of the tested compounds scored in any of these assays.

O=C(CCC(=O)N1CCOc2ccc(Cl)cc21)NCCCN1CCN(c2ccccc2F)CC1	DRD3 antagonist -96
Cc1ccc(NC(=O)CN2C(=O)CCc3cc(S(=O)(=O)N4CCCCC4)ccc32)cc1C	none (no result: Integrin act MD, DRD3 antagonist)
Cc1cc(C)cc(NC(=O)C(=O)NCc2ccccn2)c1	none
N#C/C(=C\c1ccc(Cl)c([N+](=O)[O-])c1)c1ccccn1	DRD3 antagonist -55
CCc1cc(-c2n[nH]c(=S)n2-c2cccc(C)c2)cs1	none
CC(CCCN(C)C)C(Cc1ccccc1)c1ccccc1 (stereo not given)	DRD3 antagonist -69.5
O=C1NCC(COCc2ccccc2)O1 (stereo not given)	none
O=C(Nc1ccccc1F)c1cc2nc(C(F)F)cc(C(F)F)n2n1	none
CN(C(=O)c1ccc(Oc2ccc([N+](=O)[O-])cc2)cc1)C1CCCCC1	none
COc1ccc(NC(=S)N2CCOCC2)c(OC)c1	none
Cc1ccc(C)c(N2CCN(C(=O)CCc3nc(-c4ccccc4Cl)no3)CC2)c1	DRD3 agonist 50
COC(=O)CC1=C(c2ccc([N+](=O)[O-])cc2)CCC1=O	none
O=c1c(Br)c(N2CCCC2)cnn1-c1ccccc1	none
O=C(C[n+]1cccc(C(=O)Nc2ccccc2)c1)c1ccc(Cl)cc1	DRD3 antagonist inconclusive (no result: Integrin act MD)
CCN1CCC(C(=O)NC(c2ccc(F)cc2)c2ncccc2C)CC1 (stereo not given)	DRD3 antagonist inconclusive (no result: Integrin act MD)
OCC[C@@H]1C[C@H](O)[C@@H](O)[C@@]2(OCc3ccccc32)O1	none
NC(=O)c1ccc(NC(=O)CN2C(=O)NC3(CCCCCCC3)C2=O)cc1	none
COc1cc(OCc2ccccc2)c(OC)c(OCc2ccccc2)c1	DRD3 agonist 40
Cc1cc(NC(=O)Nc2cccc(Cl)c2)no1	none
CN(CC1CCCN(CCc2cccc(C(F)(F)F)c2)C1)C(=O)c1ccco1 (stereo not given)	DRD3 antagonist -63
Cc1nn(-c2cccc([N+](=O)[O-])c2)c(N)c1-c1ccccc1	none
O=C(NCc1cccnc1)c1cc(C2CCCN(S(=O)(=O)c3cccs3)C2)on1 (stereo not given)	none (no result: Integrin act MD)
COC(=O)c1ccc(OCC2NCCc3cc(OC)c(OC)cc32)cc1 (stereo not given)	none
COc1cccc(NC(=O)NCc2cccn2C)c1	none
CCc1ccc(/C=C/C(=O)c2cc(Br)ccc(=O)c2O)cc1	DRD3 antagonist inconclusive
O=C(Nc1ccc(Oc2ccccc2)cc1)C1CCCO1 (stereo not given)	DRD3 antagonist -79.0
CC1CCN(CCc2nc3cc(NC(=O)NC4CCCCC4)ccc3n2C)CC1	DRD3 antagonist -85.5
CCc1nnc(NC(=O)c2nc(SCc3cccc(C)c3)ncc2Cl)s1	none (no result: Integrin act MD, DRD3 antagonist)
CCN(CC)S(=O)(=O)c1cc([N+](=O)[O-])ccc1NNC(=O)Nc1ccccc1OC	DRD3 antagonist -86
CCCCNc1c(-c2cccc(SC3CCCCC3)c2)nc2ccc(Cl)cn12	DRD3 agonist 69.4!
COc1ccc(C(=O)Nc2ccc(S(=O)(=O)N3CCOCC3)cc2)cc1[N+](=O)[O-]	none
Cc1c(CCC(=O)NCCCn2ccnc2)c(=O)oc2c(C)c3occ(C(C)(C)C)c3cc12	none
COc1cc(-c2csc(N3CCOCC3)n2)cc(OC)c1OC	none
O=C(/C=C/c1ccc([N+](=O)[O-])cc1)OCC(=O)N1CCCCCC1	none
COc1ccc2[nH]c(=O)c(CN(c3ccccc3)S(=O)(=O)c3ccccc3)cc2c1	DRD3 agonist 33
O=C(NC1CCCCCCC1)c1ccc(S(=O)(=O)N2CCCC2)cc1	DRD3 antagonist -52.8
O=C(Cc1ccccc1F)Nc1ccccc1N1CCCC1	none
CC(C)NCCCOc1ccc(Cl)cc1Br	DRD3 antagonist -73
Cc1ccc(C)c(CN2CCC(CNC(=O)Nc3ccc(C)c(C)c3)CC2)c1	DRD3 antagonist inconclusive
COc1ccc(C(CC(=O)Nc2cc([N+](=O)[O-])ccc2OC)c2ccccc2)cc1 (stereo not given)	none
N#Cc1ccccc1CSc1nc(O)cc(=O)[nH]1	none
Cc1ccc(S(=O)(=O)N2[C@@H](c3ccc(Cl)cc3)C(C(=O)O)=CC[C@H]2c2ccc(C(C)C)cc2)cc1	none
Cn1c2ccccc2c(=O)c2cc(C#Cc3ccc(N)cc3)ccc21	DRD3 agonist 59.0
CCc1nn(CC(=O)NCCCN2CCN(C)CC2)c(=O)c2cc3sccc3n12	none
CCOC(=O)c1c(-c2ccc(F)cc2)csc1NC(=O)CCN1CCOCC1	none
COc1ccc(-c2oc(=O)c3cc(OC)c(OC)cc3c2C(F)(F)F)cc1	DRD3 agonist 62.2
O=C(O)c1cccc(S(=O)(=O)N2CCC(n3nnc4cc(C(F)(F)F)ccc43)CC2)c1	DRD3 antagonist -76
COc1ccc(Oc2c(O)c3ccccc3n(C)c2=O)cc1	none
O=c1c2c(-c3ccccc3)csc2ncn1/N=C/c1cccc([N+](=O)[O-])c1O	DRD3 antagonist -51.8
C[C@H](CO)N1C[C@H](C)[C@@H](CN(C)C(=O)Nc2ccc(C(F)(F)F)cc2)Oc2c(cccc2N(C)C)C1=O	DRD3 antagonist -130
CCc1nnc(N/N=C/c2ccccc2Cl)n1N	DRD3 antagonist -63
C1COCCNCCOCCOCCN1	DRD3 antagonist -92.0
Cc1[nH]c2ccccc2c1C(=O)CN1CCN(C/C=C/c2ccccc2)CC1	none
O=C(OCC(O)C(O)C(O)COC(=O)c1ccccc1)c1ccccc1 (stereo not given)	none
CCOC(=O)C1CCN(S(=O)(=O)c2ccc(Cl)cc2)CC1	none
CC(NC(=O)CN1CCN(c2ccc(Cl)cc2)CC1)c1ccccc1 (stereo not given)	none
N#Cc1ccc(OCC(=O)NCC(c2cccs2)N2CCOCC2)cc1 (stereo not given)	none
COc1ccc(C(=O)N(C)C2CCCN(Cc3ccccc3F)C2)cc1C (stereo not given)	none
Cn1cnnc1SCc1ccccc1[N+](=O)[O-]	Integrin act MD inconclusive
CC1Nc2ncnc(N3CCOCC3)c2N(Cc2ccc(Cl)cc2)C1=O (stereo not given)	DRD3 antagonist inconclusive
COc1cccc(CNS(=O)(=O)c2ccc(-n3cnnn3)c(C)c2)c1	none
COc1ccc(OCC(=O)Nc2ccc3c(c2)nc(CCN2CCC(C)CC2)n3C)cc1	DRD3 antagonist inconclusive
O=S(=O)(c1ccc(Cl)cc1)N1CCC(N2CCCCCC2)CC1	DRD3 antagonist -67
Cc1ccccc1C(=O)N1[C@@H](C(C)C)COc2cc(Br)ccc2S1(=O)=O	DRD3 agonist 35
OC(CSc1ccccc1)CN1CCN(c2ccccc2)CC1 (stereo not given)	DRD3 antagonist inconclusive
O=C(NCc1ccc(Cl)cc1)c1csc(-c2cccnc2)n1	none
N#Cc1ccc(OCC(O)CS(=O)(=O)c2ccccc2)cc1 (stereo not given)	Integrin act MD 10µM
Cc1ccc(CN(Cc2ccco2)C(=O)c2ccccc2Br)o1	none (no result: Integrin act MD, DRD3 antagonist)
CC1CCCCC1NC(=O)CSc1ncnc2sccc12 (stereo not given)	none
COc1ccccc1N1CCN(Cc2ccc(-c3ccccc3[N+](=O)[O-])o2)CC1	DRD3 antagonist -85.6
CCN(CC)S(=O)(=O)c1ccc(NS(=O)(=O)c2ccc(OC)c([N+](=O)[O-])c2)cc1	none
COc1cc([C@H]2[C@@H]3CCCC[C@]3(O)CCN2CC(=O)Nc2ccc(C)cc2)ccc1O	none
